{"source": "PubChem BioAssay", "data": [{"experiment": "binders of probe aHhip on microarray, primary screen, stem cell growth factor project, biochemical, small-molecule microarray, fluorescence 635/667 (AID 1087);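 also: score merges spot fluorescence at 667nm with spot signal to noise ratio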", "settings": "higher = more signal", "values": [{"smiles": "COc1ccc(CCNC(=O)[C@@]2(c3ccc([N+](=O)[O-])cc3)CC(=O)N(CC34CC5CC(CC(C5)C3)C4)[C@@H]2c2ccc(CO)cc2)cc1", "composite z-score": 0.0848}, {"smiles": "COCCOC(=O)N1C(=O)[C@@]2(c3ccccc31)[C@H](C(=O)Nc1nc3ccccc3s1)[C@H]1C(=O)O[C@H](c3ccccc3)[C@H](c3ccccc3)N1[C@@H]2c1ccc(OCCO)cc1", "composite z-score": -0.117}, {"smiles": "CC(C)(C)OC(=O)CC[C@@]1(C(=O)NCCN2CCOCC2)N=C(c2ccc(OCCCO)cc2)O[C@@H]1c1ccccc1", "composite z-score": 0.167}, {"smiles": "C=CC(COC(C)=O)NS(=O)(=O)c1ccc(Br)cc1", "note": "(stereo not drawn)", "composite z-score": 0.174}, {"smiles": "[N-]=[N+]=Nc1ccccc1[C@H]1OC(c2ccc(OCCCO)cc2)=N[C@@]1(CCS(=O)(=O)c1ccccc1)C(=O)O", "composite z-score": -0.189}, {"smiles": "CC(C)NC(=O)[C@@H]1c2ccccc2C(=O)N(Cc2ccccc2)[C@H]1c1ccc(CO)cc1", "composite z-score": -0.191}, {"smiles": "COCCOC(=O)N1C(=O)[C@@]2(c3cc(C#CCC(C(=O)OC)C(=O)OC)ccc31)[C@H](c1ccc(O)cc1)N1[C@H](c3ccccc3)[C@H](c3ccccc3)OC(=O)[C@H]1[C@@H]2C(N)=O", "composite z-score": -0.124}, {"smiles": "CC(C)c1ccc(NN2C(C(O)c3cccc(O)c3)C=CC3C(=O)N(c4ccccc4)C(=O)C32)cc1", "note": "(stereo not drawn)", "composite z-score": 0.122}]}]}
